From PubChem BioAssay
CYP2C9 inhib: human CYP2C9 inhibition | CYP2C9 Supersomes, luciferin-H conversion, luminescence | inhibition, % at 5 µM | P11712 | 20% of 96,000 active;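 active = blocking of liver enzyme CYP2C9 beyond about 50% at 5 µM, limit read from the data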
PLK1 kinase inh: PLK1 (human) kinase inhibition | recombinant PLK1 kinase, TR-FRET peptide phosphorylation | P53350 | inhibition, % at 10 µM | 0.53% of 97,000 active;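 active = inhibition of 50% or more in the single-concentration screen; inactive = inhibition below 50%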;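 also: 0% = DMSO max control and 100% = H-89 dihydrochloride min control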
CYP2C19 act: activators of human cytochrome P450 2C19; recombinant CYP2C19, luciferin-H EGE luminescence; active compounds read high; 0 = fully inhibited enzyme, 1 = untreated enzyme; 96,000 tested, under 10 active; AID 1025; P33261; activation factor at 5 µM;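 active = activation factor of at least 2 at 5 µM in the primary screen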;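 also: 0 = wells with 2.5 mM tranylcypromine and 1 = vehicle-only wells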
Target sequence (P33261 whole entry, looked up): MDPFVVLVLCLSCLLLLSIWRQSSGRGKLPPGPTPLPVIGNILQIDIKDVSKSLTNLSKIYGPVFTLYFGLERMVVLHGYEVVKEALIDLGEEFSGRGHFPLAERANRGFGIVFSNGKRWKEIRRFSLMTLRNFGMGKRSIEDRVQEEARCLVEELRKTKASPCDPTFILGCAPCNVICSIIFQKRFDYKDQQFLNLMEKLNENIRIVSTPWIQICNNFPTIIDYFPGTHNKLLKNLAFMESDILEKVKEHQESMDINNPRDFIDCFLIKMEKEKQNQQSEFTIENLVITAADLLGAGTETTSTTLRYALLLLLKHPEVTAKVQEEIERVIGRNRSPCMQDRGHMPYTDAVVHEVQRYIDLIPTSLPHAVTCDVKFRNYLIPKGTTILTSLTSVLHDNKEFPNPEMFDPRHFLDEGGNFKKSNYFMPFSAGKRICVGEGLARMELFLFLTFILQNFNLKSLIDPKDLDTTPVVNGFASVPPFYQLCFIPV
CYP2C19 inh: human CYP2C19 inhibition; 21% of 96,000 active; CYP2C19 Supersomes, luciferin-H EGE luminescence, 30 min; AID 778; inhibition, % at 5 µM;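 active = CYP2C19 inhibition above a set limit at 5 µM in the primary screen, cut at about 50% in these data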;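 also: plate controls were negative control wells for no effect and 2.5 mM tranylcypromine positive control for full effect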
Plk1 PBD FP: inhibitors of human Plk1 polo box domain binding | inhibition, %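 (tested at about 20 µM)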 | 0.13% of 97,000 active | Plk1 PBD phosphopeptide binding, fluorescence polarization | P53350; in the data active = inhibition above about 34%, passing the limit was not always enough
CYP2C9 act: CYP2C9 (human) activation | 1.4% of 96,000 active | recombinant CYP2C9, luciferin-H conversion, luminescence; active compounds read high; factor 1 = untreated enzyme, 0 = blocked | AID 1024 | activation factor at 5 µM;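 active = activation factor of 2 or more for CYP2C9 at a 5 µM dose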;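 also: 0 = sulfaphenazole-blocked wells and 1 = vehicle-only wells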
Starred values were filed as active, the others as inactive; · = no result given. Only some compounds are listed: those with a hit (about 28% of all), similar ones and a draw of the others.

SMILES	CYP2C9 inhib	PLK1 kinase inh	CYP2C19 act	CYP2C19 inh	Plk1 PBD FP	CYP2C9 act
CC(C)c1ccc(OCc2ccc(C(=O)N3CCN(c4ccccn4)CC3)cc2)cc1	43	-4	0.7	27	-8	0.6
O=S(=O)(c1cccc(-c2csc(-c3ccccc3)n2)c1)N1CCOCC1	61*	-7	0.5	47	14	0.4
Cn1c(CNc2ccc(Cl)cc2)nc2ccccc21	84*	2	0	98*	1	0.2
COc1ccc(CNC(=O)C(c2ccco2)N(C(=O)c2csnn2)c2cccc(C)c2C)cc1 (stereo not given)	·	-6	·	·	-17	·
Cc1nn(-c2ccc(F)cc2)c(Cl)c1/C=C(\CCC(=O)O)c1nc2ccccc2s1	17	-17	0.9	6	0	0.8
COc1ccc(Cl)cc1C(=O)NCCN(C)C	-5	-8	1.1	-6	24	1.1
CCC(c1nnnn1Cc1ccco1)N(Cc1ccccc1OC)Cc1cc2cc(C)ccc2[nH]c1=O (stereo not given)	51*	6	0.5	49	1	0.5
CCCCN(CC)CCCNC(=O)CC1Oc2ccccc2NC1=O (stereo not given)	-16	4	1	1	18	1.2
C=C(Cl)COc1ccc2c(CCCC)cc(=O)oc2c1	92*	-2	0.1	91*	-10	0.1
Cc1cc2c(c(SCC(=O)NCCc3ccccc3)n1)C(=O)OC2	12	-15	0.7	30	-4	0.9
Cc1ccccc1-c1nc(S(=O)(=O)c2ccc(Br)cc2)c(NCc2cccnc2)o1	66*	7	0.2	82*	-8	0.3
COc1ccc(NC(=O)CCCn2c(=O)[nH]c3ccccc3c2=O)cc1	89*	-6	0.5	53*	-9	0.1
O=C(CSc1ncnc2c1oc1ccccc12)Nc1ccccc1C(F)(F)F	85*	·	0.6	44	·	0.2
Cc1ccc2nc(CSc3nnc(Cc4cccs4)n3C3CCCCC3)cc(=O)n2c1	52*	-14	0.3	71*	-14	0.5
O=C(NC1CCCCC1)C1CCCN1S(=O)(=O)c1cccc2nsnc12 (stereo not given)	54*	0	0.6	41	6	0.5
COc1cc2c(N3CCOCC3)cc(O)c(CC(=O)Nc3ccccc3)c2cc1OC	10	-13	0.8	19	-3	0.9
CCC(Sc1nc2n[nH]c(C)c2c(=N)n1-c1cccc(Cl)c1C)C(=O)N(CC)CC (stereo not given)	59*	-11	1	4	15	0.4
Cn1ccs/c1=N\S(=O)(=O)c1ccc(F)cc1	-62	12	0.7	33	17	1.6
O=C(Nc1ccccc1)NC1(C(=O)NCc2ccco2)CCCCC1	40	-7	0.9	15	-33	0.6
CCN(CC)c1ccc(C2=NNC(=O)CC2C)cc1[N+](=O)[O-] (stereo not given)	52*	-12	0.5	50	-14	0.5
CCN(CC)S(=O)(=O)c1ccc(C(=O)Oc2ccc3c(c2)OCO3)cc1	-1	-17	1	-4	9	1
CCOC(=O)c1c(-c2ccco2)csc1NC(=O)CSc1nnc(N)s1	57*	-15	0.8	20	-27	0.4
COc1ccc(CNC(=O)CCc2nc(-c3ccccc3F)no2)c(OC)c1	57*	-9	0.3	74*	-4	0.4
Cc1cc(C)c2c(n1)sc1c(=O)n(Cc3ccccc3Cl)nnc12	20	-11	0.7	31	-6	0.8
COc1ccc(NS(=O)(=O)c2ccc(OC)c3ccccc23)cn1	85*	-14	0.8	17	-12	0.1
SMILES	CYP2C9 inhib	PLK1 kinase inh	CYP2C19 act	CYP2C19 inh	Plk1 PBD FP	CYP2C9 act
CCOC(=O)C(C(=O)Nc1ccccn1)C1CCCCC1 (stereo not given)	41	-9	0.8	16	9	0.6
COc1ccccc1OCCCn1c(C)c(C#N)c2ccccc21	78*	0	0.7	29	11	0.2
CCCCn1c(C(C)NC(=O)CC)nc2ccccc21 (stereo not given)	-4	4	1	-3	5	1
COc1cccc(C(=O)N2CCN=C2SCc2cccnc2)c1OC	42	-8	0.1	86*	-3	0.6
Cc1c(C)n(C(=O)CSc2ncn[nH]2)c2ccccc12	-24	-2	0.4	59*	6	1.2
C/C(=N\OCC(=O)N/N=C/c1ccccc1)c1cccs1	41	-2	0.2	82*	-2	0.6
COc1ccc(C(=O)CC(Nc2ccc([N+](=O)[O-])cc2)c2ccc(OC)cc2)cc1 (stereo not given)	68*	-19	0.6	43	-7	0.3
CCOC(=O)/C(=C\c1ccccc1)C(=O)c1cc(C(C)=O)c(Nc2ccccc2)s1	98*	-4	0.1	92*	-4	0
CCSC1=C(C#N)C2(CCCCC2)C(C#N)C(=O)N1 (stereo not given)	30	-14	0.9	12	-20	0.7
COc1cccc(C(=O)N2CCSC2=S)c1	-26	0	0.4	62*	15	1.3
Cn1cnnc1SCc1nc(N)nc(Nc2ccccc2)n1	-6	-10	1.1	-7	-2	1.1
CC1CCCCN1S(=O)(=O)c1ccc(NC(=O)CSc2nnnn2C)cc1 (stereo not given)	28	·	1	4	·	0.7
O=C(Nc1ccccc1)N(CCCN1CCOCC1)Cc1ccccc1F	25	-13	0.9	13	13	0.8
Cc1cc(N2CCN(c3ccccc3F)CC2)nc2cc(O)ccc12	-104	-8	0.4	57*	-7	2*
COc1ccc(Cl)cc1NC(=O)c1ccco1	-320	-8	0.7	32	-6	4.2*
O=C(CSCc1cnn(-c2ccccc2)c1-n1cccc1)NCc1ccc2c(c1)OCO2	·	-10	·	·	7	·
c1ccc(-c2nc(N3CCCCCC3)nc(-n3ccnc3)n2)cc1	3	-10	0.8	22	22	1
O=C(NCc1ccc2c(c1)OCO2)c1cccc(S(=O)(=O)N2CCOCC2)c1	35	-8	0.9	14	24	0.6
CCCCC(=O)Nc1c(C)cc(C)cc1Cl	13	2	0.7	26	8	0.9
COc1ccc2[nH]c(C(=O)O)c(NS(=O)(=O)c3ccc(Cl)s3)c2c1	99*	-14	0.2	79*	-12	0
O=C(C1CCCN1S(=O)(=O)c1ccc(Cl)c(Cl)c1)N1CCCCC1 (stereo not given)	-161	-13	1	1	-8	2.6*
COc1ccc(C(=O)c2ccc(Br)cc2)cc1	·	-8	·	·	4	·
Cc1ccccc1OCc1nc2ccccc2c(=O)n1NC(=O)c1ccco1	·	-3	·	·	-5	·
COc1cc(NS(=O)(=O)c2ccc(C)c(C)c2)c(OC)cc1Cl	95*	-10	0	100*	-9	0.1
COc1cc(NC(=O)CSc2nnc(-c3ccncc3)n2C2CCCCC2)ccc1NC(=O)c1ccco1	72*	-3	0.4	62*	-9	0.3
